# Data taken from PubChem BioAssay (Tox21).
# Several values for one entry are separate records, joined by “and”; a condition that tells them apart may be missing. Equal values may be shown once. Records with an inconclusive call do not appear. Entries that show only a call come without a potency. The source holds several records for some structures; these can differ, active in one and inactive in another. Activity calls are given as the source filed them. Unless noted, the call rests on the fitted dose curve; in most records, active means well fitted curve in the direction sought with a large enough effect in the repeat runs; inconclusive means weak or mixed curves; inactive means no such curve, though single readings can be large; an effect the other way counts as inactive or inconclusive.
# Key:
# [1] = qHTS assay to identify small molecule antagonists of the sonic hedgehog signaling (Shh) pathway (AID 1259369; calls by dose curve; further: nearly all actives have a fitted effect of over 45% in size; further: potency means the concentration at half of the fitted maximal effect)
# Procedure, shortened: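 NIH/3T3 stable Gli1-Luc clone, 2,000 cells/well, 4hr settle; cpd + conditioned medium 24hr; Luc reagent 30min RT; luminescence.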
# [2] = target: Estrogen receptor beta (Homo sapiens) (UniProt Q92731); assay: qHTS assay to identify small molecule antagonists of the estrogen receptor beta (ER-beta) signaling pathway (AID 1259378; active means well fitted inhibition curve with a large enough effect in the signal ratio in the repeat runs, not every such curve was filed as active; the % refers to the signal ratio; further: potency means the concentration at half of the fitted maximal effect)
# Procedure, shortened: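 Antagonist mode: compounds added to beta-lactamase reporter HEK293T ER-beta-UAS cells stimulated with E2 (1nM final), 16 hr at 37C. LiveBLAzer B/G FRET substrate, 2 hours room temperature, fluorescence read-out.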
# [3] = qHTS assay to identify small molecule agonists of the androgen receptor (AR) signaling pathway in the presence of an antagonist - cell viability counter screen (AID 1259379); further: nearly all actives have a fitted effect of over 25% in size; further: potency means the concentration at half of the fitted maximal effect
# Procedure, shortened: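 MDA-kb2 viability measured by CellTiter-Fluor fluorescence in the same wells as the luciferase signal; nilutamide 3.0uM final; 15-point compound titration; 16 hr at 37C.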
# [4] = qHTS assay to identify small molecule agonists of the estrogen receptor beta (ER-beta) signaling pathway - cell viability counter screen (AID 1259380); further: nearly all actives have a fitted effect of over 30% in size; further: potency means the concentration at half of the fitted maximal effect
# Procedure, shortened: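 Measured: luminescence from CellTiter-Glo after 30 min at room temperature, added to wells already read for the LiveBLAzer FRET reporter (2 hr substrate); ER-beta-UAS-bla HEK293T cells had 16 hr compound treatment at 37C, 5% CO2.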
# [5] = target: Androgen receptor (Homo sapiens) (UniProt P10275); assay: qHTS assay to identify small molecule agonists of the androgen receptor (AR) signaling pathway in the presence of an antagonist (AID 1259381; calls by dose curve; further: nearly all actives have a fitted effect of over 15% in size)
# Procedure, shortened: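 Luminescent ONE-Glo read, 30min at room temperature, follows 16hr compound exposure (15 concentrations) of MDA-kb2 cells at 37C, 0% CO2, with nilutamide added at 3.0uM final.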
# [6] = qHTS assay to identify small molecule antagonists of the estrogen receptor beta (ER-beta) signaling pathway - cell viability counter screen (AID 1259382); further: nearly all actives have a fitted effect of over 55% in size; further: potency means the concentration at half of the fitted maximal effect
# Procedure, shortened: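 Readout: luminescence, CellTiter-Glo, same wells as bla assay. System: ER-beta-UAS-bla GripTite HEK293T, 2% charcoal-stripped FBS. Exposure: compounds plus 1nM 17-beta-estradiol, 16 hr, 37C.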
# [7] = target: Estrogen receptor (Homo sapiens) (UniProt P03372); assay: qHTS assay to identify small molecule agonists of the estrogen receptor alpha (ER-alpha) signaling pathway in the presence of an antagonist (AID 1259383; calls by dose curve; further: nearly all actives have a fitted effect of over 15% in size; further: potency means the concentration at half of the fitted maximal effect; on activation: top concentration of the series differs between compounds)
# Procedure, shortened: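 Quantitative HTS confirmation: compounds titrated at 15 concentrations onto estrogen-deprived VM7Luc4E2 cells carrying a four-ERE luciferase construct, with ICI-182,780 present at 10.0nM final. Signal is luminescence after 22hr exposure.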
# [8] = qHTS assay to identify small molecule agonists or antagonists of the thyroid stimulating hormone receptor (TSHR) signaling pathway - wild type cell line counter screen (AID 1259384; calls by dose curve; further: potency means the concentration at half of the fitted maximal effect)
# Procedure, shortened: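 Counter screen in untransfected Hek293: compounds (15-point titration, triplicate) plus phosphodiesterase inhibitor Ro20-1724 added after 18 h plating; 30 min RT. Intracellular cAMP via competitive d2/cryptate immunoassay, 1 h incubation.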
# [9] = target: Thyrotropin receptor (Homo sapiens) (UniProt P16473); assay: qHTS assay to identify small molecule antagonists of the thyroid stimulating hormone receptor (TSHR) signaling pathway (AID 1259385; calls by dose curve; further: nearly all actives have a fitted effect of over 20% in size; further: potency means the concentration at half of the fitted maximal effect)
# Procedure, shortened: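 Antagonist mode: compound-treated TSHR-expressing HEK293 cells were stimulated with 1.5 ng/mL TSH (final) in presence of Ro20-1724 for 30 min at RT. HTRF cAMP detection after 1 h; each compound tested at 15 concentrations, triplicate.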
# [10] = target: Estrogen receptor beta (Homo sapiens) (UniProt Q92731); assay: qHTS assay to identify small molecule agonists of the estrogen receptor beta (ER-beta) signaling pathway (AID 1259377; active means well fitted activation curve with a large enough effect in the signal ratio in the repeat runs, not every such curve was filed as active; the % refers to the signal ratio)
# Procedure, shortened: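 Beta-lactamase reporter readout: fluorescence of LiveBLAzer B/G FRET substrate after 2 h at room temperature, following 16 h compound treatment of ER-beta-UAS-bla HEK293T cells at 37C in 2% charcoal-stripped FBS medium.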
# Sequence of Thyrotropin receptor (Homo sapiens) (P16473 whole entry, looked up): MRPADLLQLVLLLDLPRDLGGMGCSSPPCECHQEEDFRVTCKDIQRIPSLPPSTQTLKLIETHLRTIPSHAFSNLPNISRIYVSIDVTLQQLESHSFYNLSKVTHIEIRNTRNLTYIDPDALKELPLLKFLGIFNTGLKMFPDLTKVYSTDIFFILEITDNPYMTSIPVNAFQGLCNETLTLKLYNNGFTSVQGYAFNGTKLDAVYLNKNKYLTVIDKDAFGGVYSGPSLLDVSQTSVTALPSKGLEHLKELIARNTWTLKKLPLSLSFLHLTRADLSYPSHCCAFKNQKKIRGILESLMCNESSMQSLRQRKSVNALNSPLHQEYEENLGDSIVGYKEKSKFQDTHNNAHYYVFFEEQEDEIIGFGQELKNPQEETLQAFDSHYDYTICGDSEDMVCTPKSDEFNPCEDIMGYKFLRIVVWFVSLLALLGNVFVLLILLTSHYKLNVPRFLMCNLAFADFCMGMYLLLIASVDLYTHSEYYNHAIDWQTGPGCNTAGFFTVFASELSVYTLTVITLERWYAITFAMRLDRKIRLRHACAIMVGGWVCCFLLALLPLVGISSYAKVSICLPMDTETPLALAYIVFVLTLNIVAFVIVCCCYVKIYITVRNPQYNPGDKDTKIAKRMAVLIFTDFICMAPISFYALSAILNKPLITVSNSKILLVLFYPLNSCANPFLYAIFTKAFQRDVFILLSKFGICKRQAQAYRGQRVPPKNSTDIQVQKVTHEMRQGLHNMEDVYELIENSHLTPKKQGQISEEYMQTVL
# Sequence of Estrogen receptor beta (Homo sapiens) (Q92731 whole entry, looked up): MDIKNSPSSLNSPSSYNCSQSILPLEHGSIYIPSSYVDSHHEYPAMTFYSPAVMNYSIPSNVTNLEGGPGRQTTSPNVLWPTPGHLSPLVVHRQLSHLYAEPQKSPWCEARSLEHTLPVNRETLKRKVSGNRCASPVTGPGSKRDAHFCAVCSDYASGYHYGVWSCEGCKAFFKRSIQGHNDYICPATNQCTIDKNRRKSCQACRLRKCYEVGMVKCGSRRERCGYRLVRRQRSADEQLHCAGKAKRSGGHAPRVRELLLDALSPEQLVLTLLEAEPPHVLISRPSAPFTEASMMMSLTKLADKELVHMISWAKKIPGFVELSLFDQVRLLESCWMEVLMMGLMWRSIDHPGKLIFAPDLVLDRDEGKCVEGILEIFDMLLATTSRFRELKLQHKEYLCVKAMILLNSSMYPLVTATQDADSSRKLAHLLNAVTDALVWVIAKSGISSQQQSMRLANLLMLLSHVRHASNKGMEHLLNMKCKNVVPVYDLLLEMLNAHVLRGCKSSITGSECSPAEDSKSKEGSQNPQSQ
# Sequence of Estrogen receptor (Homo sapiens) (P03372 whole entry, looked up): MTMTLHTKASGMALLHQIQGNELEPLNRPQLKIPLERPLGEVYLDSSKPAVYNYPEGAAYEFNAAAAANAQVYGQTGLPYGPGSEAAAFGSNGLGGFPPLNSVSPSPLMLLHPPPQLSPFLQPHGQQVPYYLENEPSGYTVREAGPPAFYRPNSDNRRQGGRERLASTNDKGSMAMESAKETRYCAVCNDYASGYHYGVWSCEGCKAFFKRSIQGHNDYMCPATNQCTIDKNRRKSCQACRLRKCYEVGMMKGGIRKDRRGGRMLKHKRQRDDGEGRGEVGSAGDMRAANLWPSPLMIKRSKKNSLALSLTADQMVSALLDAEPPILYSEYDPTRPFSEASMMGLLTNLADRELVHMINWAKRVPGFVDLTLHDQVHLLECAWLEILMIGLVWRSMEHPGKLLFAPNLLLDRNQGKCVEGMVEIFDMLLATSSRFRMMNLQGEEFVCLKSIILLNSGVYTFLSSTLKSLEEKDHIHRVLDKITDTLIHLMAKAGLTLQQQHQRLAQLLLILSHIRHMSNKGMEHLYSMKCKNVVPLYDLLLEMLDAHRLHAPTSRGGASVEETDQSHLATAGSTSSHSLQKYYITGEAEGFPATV
# Sequence of Androgen receptor (Homo sapiens) (P10275 whole entry, looked up): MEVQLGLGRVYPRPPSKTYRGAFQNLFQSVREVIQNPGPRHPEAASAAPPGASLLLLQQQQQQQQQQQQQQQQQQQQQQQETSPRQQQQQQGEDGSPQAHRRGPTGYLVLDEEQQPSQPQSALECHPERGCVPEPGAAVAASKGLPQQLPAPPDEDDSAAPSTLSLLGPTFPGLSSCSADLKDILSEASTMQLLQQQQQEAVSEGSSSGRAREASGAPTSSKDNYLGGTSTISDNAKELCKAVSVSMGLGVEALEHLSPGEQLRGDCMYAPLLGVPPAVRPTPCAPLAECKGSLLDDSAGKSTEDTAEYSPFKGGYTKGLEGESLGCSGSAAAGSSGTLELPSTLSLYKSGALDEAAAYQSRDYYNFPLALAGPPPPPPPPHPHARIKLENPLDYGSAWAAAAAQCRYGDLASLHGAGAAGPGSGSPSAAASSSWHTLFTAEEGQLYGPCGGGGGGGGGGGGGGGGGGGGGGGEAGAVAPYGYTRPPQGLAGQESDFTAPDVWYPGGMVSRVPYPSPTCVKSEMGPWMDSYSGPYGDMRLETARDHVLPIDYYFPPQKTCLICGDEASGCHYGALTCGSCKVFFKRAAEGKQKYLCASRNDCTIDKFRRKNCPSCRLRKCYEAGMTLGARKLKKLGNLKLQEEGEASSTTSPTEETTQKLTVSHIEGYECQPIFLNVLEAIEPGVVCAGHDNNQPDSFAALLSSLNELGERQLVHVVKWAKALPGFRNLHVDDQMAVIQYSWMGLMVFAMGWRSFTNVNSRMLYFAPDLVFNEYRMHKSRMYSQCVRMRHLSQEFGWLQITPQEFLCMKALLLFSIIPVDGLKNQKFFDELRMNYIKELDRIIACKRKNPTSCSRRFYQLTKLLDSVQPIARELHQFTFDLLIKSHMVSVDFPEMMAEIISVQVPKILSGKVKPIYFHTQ
Structure (SMILES),Potency [1],Potency [2],Potency [3],Potency [4],outcome [5],Potency [6],Potency [7],Potency [8],Potency [9],outcome [10]
CC(=O)[O][Hg][c]1ccccc1,121 nM (active) and 61.1 nM (active) and 8.4 nM (active),3.44 µM (active),4.29 µM (active) and 6.86 µM (active) and 7.5 µM (active),1.92 µM (active) and 3.86 µM (active) and 5.31 µM (active),inactive,3.04 µM (active) and 4.33 µM (active) and 8.41 µM (active),inactive,2.07 µM (active) and 5.88 µM (active) and 4.92 µM (active),60.6 µM (active) and 68.6 µM (active),
OCCOc1ccccc1,inactive,inactive,inactive,inactive,,inactive,inactive,inactive,inactive,inactive
CC(=O)O,inactive,,inactive,inactive,,inactive,,,,
O=C(O)CCl,inactive,inactive,inactive,inactive,,inactive,,inactive,inactive,inactive
CCOP(=S)(OCC)Oc1ccc2c(C)c(Cl)c(=O)oc2c1,13.8 µM (active),,inactive,inactive,,inactive,,inactive,inactive,inactive
COc1ccccc1N,inactive,,inactive,inactive,,inactive,,,,
O=[N+]([O-])c1ccccc1O,inactive,inactive,inactive,inactive,,inactive,,,,inactive
CC(Cl)(Cl)C(=O)O,inactive,inactive,inactive,inactive,,inactive,inactive,inactive,inactive,inactive
CCC(=O)C(CC(C)N(C)C)(c1ccccc1)c1ccccc1 (centres undefined),24.4 µM (active) and inactive,inactive,inactive,54.7 µM (active),inactive,inactive,inactive,inactive,inactive,inactive
CCn1cc[n+](C)c1C,inactive,,inactive,inactive,,inactive,,,,
CCCC[n+]1ccc(C)cc1,inactive and 24.2 µM (active) and 13.7 µM (active),,inactive,inactive and 60.8 µM (active),,inactive and 60.8 µM (active),,,,
CCCC[N+]1(C)CCCC1,inactive,,inactive,inactive,,inactive,,,,
CCCCCC[n+]1ccccc1,13.8 µM (active) and 17.3 µM (active) and inactive,,inactive,inactive,,inactive,,,,
COP(=O)(OC)OC=C(Cl)Cl,inactive,inactive,inactive,inactive,,inactive,inactive,,,inactive
CCCC[n+]1ccccc1C,inactive,,inactive,inactive,,inactive,,,,
O=S(=O)(O)O,inactive,,inactive,inactive,,inactive,,,,
O=c1nc(O)n(Cl)c(=O)n1Cl,inactive,,inactive,inactive,,inactive,,,,
Nc1ccc(-c2ccc(N)cc2)cc1,inactive,inactive,inactive,inactive,,inactive,inactive,inactive,,inactive
C[C@]12CCC(=O)C=C1CC[C@@H]1[C@@H]2CC[C@]2(C)C(=O)CC[C@@H]12,15.1 µM (active) and 13.7 µM (active) and inactive,inactive,inactive,53.5 µM (active) and 54.5 µM (active),,47.7 µM (active) and inactive,inactive,inactive,inactive,inactive
O=C(O)CC(O)(CC(=O)O)C(=O)O,inactive,,inactive,inactive,,inactive,,,,
Nc1ccc(-c2ccc(N)c(Cl)c2)cc1Cl,2.74 µM (active) and 1.01 µM (active),25.5 µM (active) and 30.6 µM (active),inactive and 54.5 µM (active),30.6 µM (active),,61.1 µM (active),inactive,inactive,inactive and 57 µM (active),
CCCCn1cc[n+](C)c1,inactive,,inactive,inactive,,inactive,,,,

Structure (SMILES),Potency [1],Potency [2],Potency [3],Potency [4],outcome [5],Potency [6],Potency [7],Potency [8],Potency [9],outcome [10]
CCNc1nc(Cl)nc(NCC)n1,2.16 µM (active) and inactive,inactive,inactive,inactive,,inactive,inactive,inactive,inactive,inactive
O=C(O)c1ccccc1O,inactive,,inactive,inactive,,inactive,,,,
CCC[N+]1(C)CCCC1,inactive,,inactive,inactive,,inactive,,,,
Cc1cc(Cl)ccc1OCC(=O)O,inactive,,inactive,inactive,inactive,inactive,inactive,inactive,inactive,
N#CS,inactive,,inactive,inactive,,inactive,,,,
CC[N+]1(C)CCCC1,39.5 µM (active) and inactive,,inactive and 61.3 µM (active),inactive,,inactive,,,,
CCCCn1cc[n+](C)c1C,inactive,,inactive,inactive,,inactive,,,,
COCC(=O)N(c1c(C)cccc1C)C(C)C(=O)OC (centres undefined),inactive,inactive,inactive,inactive,,inactive,inactive,inactive,inactive,inactive
O=C(O)COc1ccc(Cl)cc1Cl,inactive,,inactive,inactive,,inactive,,,,
O=c1[nH]c(=O)n(Cl)c(=O)n1Cl,inactive,,inactive,inactive,,inactive,,,,
Cc1cc(Cl)ccc1N,inactive,,inactive,inactive,,inactive,,inactive,inactive,
C1CCC(NC2CCCCC2)CC1,inactive,,inactive,inactive,,inactive,inactive,inactive,inactive,
CCCCCCCCCCCCCCCCn1cc[n+](C)c1,,,,,,inactive and 61.7 µM (active) and 30.7 µM (active),,inactive,inactive,
O=C(O)C(Cl)(Cl)Cl,inactive,,inactive,inactive,,inactive,,inactive,inactive,
CCCCCCCCCCCC(=O)O,inactive,,inactive,43.3 µM (active),,inactive,,inactive,inactive,
CN(C)[C@@H]1C(=O)C(C(N)=O)=C(O)[C@@]2(O)C(=O)C3=C(O)c4c(O)cccc4[C@@](C)(O)[C@H]3[C@H](O)[C@@H]12,inactive,,inactive,inactive,,inactive,,inactive,inactive,
CCC[N+]1(C)CCCCC1,inactive,,inactive,inactive,,inactive,,inactive,inactive,
CCCCCCCCCCn1cc[n+](C)c1,,,,inactive and 2.73 µM (active),,inactive,,,,
Nc1ccccc1,inactive,,inactive,inactive,,inactive,,inactive,inactive,
C=CCOC(Cn1ccnc1)c1ccc(Cl)cc1Cl (centres undefined),13.7 µM (active) and 9.69 µM (active),,61.3 µM (active) and inactive,27.4 µM (active) and 24.3 µM (active),,30.7 µM (active) and inactive,,inactive,inactive,
CCCCCCCCn1cc[n+](C)c1,215 nM (active) and 174 nM (active),,4.85 µM (active) [middle of 4 runs],,,inactive,,inactive,inactive,
CC[N+](CC)(CC)CC,inactive,,inactive,inactive,,inactive,,inactive,inactive,

Structure (SMILES),Potency [1],Potency [2],Potency [3],Potency [4],outcome [5],Potency [6],Potency [7],Potency [8],Potency [9],outcome [10]
Oc1cccc2cccnc12,,,6.14 µM (active) and 9.69 µM (active) and inactive,1.38 µM (active) and 1.22 µM (active) and inactive,,inactive,,,,
CCCn1cc[n+](C)c1,inactive,,inactive,inactive,,inactive,,inactive,inactive,
CCCCCCCCCCCCOS(=O)(=O)O,inactive,,inactive,,,54.5 µM (active) and inactive,,,,
Oc1ccccc1-c1ccccc1,inactive and 62.6 µM (active),,inactive,inactive,,inactive,inactive,,,
CCCCCCn1cc[n+](C)c1,7.74 µM (active) and 89.9 nM (active),,50.5 µM (active) [middle of 6 runs],inactive,,inactive,,,,
COP(=O)(OC)C(O)C(Cl)(Cl)Cl (centres undefined),inactive,,inactive,inactive,,inactive,,inactive,inactive,
CCCC[n+]1ccccc1,inactive,,inactive,inactive,,inactive,,inactive,inactive,
Nc1ccc(Cl)cc1,inactive,,inactive,inactive,,inactive,inactive,inactive,inactive,
CNC,inactive,,inactive,inactive,,inactive,,,,
CCCC[n+]1cccc(C)c1,inactive,,inactive,inactive,,inactive,,,,
Cc1cc(-c2ccc(N)c(C)c2)ccc1N,8.73 µM (active),,inactive,,,inactive,2.14 µM (active) and inactive,,,
O=C(O)C(Cl)Cl,inactive,,inactive,inactive,,inactive,inactive,inactive,inactive,
C[N+](C)(C)Cc1ccccc1,inactive,,inactive,inactive,,inactive,inactive,inactive,inactive,
O=[N+]([O-])O,inactive,,inactive,inactive,,inactive,,inactive,inactive,
O=P1(N(CCCl)CCCl)NCCCO1 (centres undefined),inactive,,inactive,inactive,,inactive,inactive,inactive,inactive,
O=C(O)c1nc(Cl)ccc1Cl,inactive,,inactive,inactive,,inactive,inactive,inactive,inactive,
CCCC[N+]1(C)CCCCC1,inactive,,inactive,inactive,,inactive,,inactive,inactive,
CCCCCCCCCCCCCC[P+](CCCCCC)(CCCCCC)CCCCCC,1.09 µM (active) and 1.1 µM (active) and 769 nM (active),,9.73 µM (active) and 24.5 µM (active) and 2.43 µM (active),12.2 µM (active) and 27.5 µM (active),,13.7 µM (active) and 27.5 µM (active) and inactive,inactive,inactive,68.9 µM (active) and 69.1 µM (active) and inactive,
COc1ccc(N)cc1,inactive,,inactive,inactive,,inactive,,inactive,inactive,
CC[n+]1ccccc1,inactive and 429 nM (active),,inactive and 24.1 µM (active),inactive and 60.6 µM (active),,inactive,,inactive,inactive,
